Hit rate of the full screen: of about 2,400 compounds, about 20 (0.8%) were called active. What follows is part of a selection rich in actives, with near analogues and random picks from the rest. Unmarked numbers belong to inactive results.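 The calls were made as follows: active = AC50 no more than ten times the highest tested concentration, or full inhibition at every dose giving a flat fit (cut at about 30 µM in these data); inconclusive = flat fit with activity between 30% and 70%, or poor-quality invalid fit; inactive = AC50 more than ten times the top tested dose.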

One may read the AC50 as the concentration at which the activity in the assay is half-maximal.

This test can be described thus: inhibitors of ADP-Glo detection reagents, dose response, artefact control for GSK-3a inhibitor project, biochemical, luminescence, cell-free, homogeneous (AID 463205).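 Also: kinase-free counter-screen against the ADP-Glo detection reagents only; potency is for inhibitors that reduce the luminescence signal.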 The following applies: 5 uM ADP.
As to `CN(C)Cc1c(C(=O)N/N=C/C2CC=CCC2)nnn1-c1nonc1N` (stereo not given), the AC50 is greater than 30 µM.
The figure for `O=C1CC(c2cccs2)CC2=C1C(c1ccccc1)n1ncnc1N2` (stereo not given) is greater than 30 µM; for `COc1cccc(/C=N/n2cncn2)c1OCC#N` it is greater than 30 µM; for `O=C(Nc1cccc(-c2cnc3ccccc3n2)c1)c1ccncc1` it is greater than 30 µM.
In the case of `COc1ccc(C(=O)c2sc3nc(-c4ccc(OC)cc4)ccc3c2N)cc1` it was greater than 30 µM.
The figure for `O=C(CNC(=O)c1ccccc1)N/N=C/C=C/c1ccccc1` is greater than 30 µM; for `O=C(COC(=O)c1ccc(F)cc1F)Nc1ccc(Cl)cn1` it is greater than 30 µM; for `CCCCOC(=O)Nc1nnc(COc2ccccc2)s1` it is greater than 30 µM.
`CC(C)CC(=O)NC(=S)Nc1sc2c(c1C(N)=O)CCC2`: the AC50 was greater than 30 µM.
The figure for `CC(=O)c1sc(NC(=O)CN2C(=O)NC3(CCCC3)C2=O)nc1-c1ccccc1` is greater than 30 µM.
In the case of `COCCOC(=O)c1[nH]c2c(c1C)C(=O)CC(c1cc(OC)c(OC)c(OC)c1)C2` (stereo not given) it was greater than 30 µM.
As for `Cc1nc2cc(-c3ccccc3)ccc2o1`, the AC50 is greater than 30 µM.
The figure for `CCC(C)Nc1nc(N)c([N+](=O)[O-])c(N2CCCCCC2)n1` (stereo not given) is greater than 30 µM.
For the molecule `Cc1cccc(/C(N)=N/OC(=O)c2ccc3c(c2)OCO3)c1`, the AC50 is 27.3 µM (active).
In the case of `N#CC1=C(SCc2ccccc2)NC(=O)CC1c1ccco1` (stereo not given) it was greater than 30 µM; in that of `COc1ccc(/C=C/c2nc(N)nc(-c3ccccc3O)n2)cc1OC`, greater than 30 µM.
Regarding `CC(=O)c1cccc(NC(=S)NC(=O)CC(C)C)c1`, the AC50 was greater than 30 µM.
In the case of `Fc1ccc(Nc2ncnc3ccccc23)cc1` it was greater than 30 µM.
In the case of `CCOC(=O)c1cnc2c(C)cc(Cl)cc2c1N1CCN(C)CC1` it was greater than 30 µM.
For the molecule `C(=N\Nc1ncnc2sc3c(c12)CCC3)/c1ccncc1`, the AC50 is greater than 30 µM.
The figure for `COc1ccc(CCn2cnc(=O)c(C#N)c2C)cc1OC` is greater than 30 µM; for `Nc1c(S(=O)(=O)c2ccccc2)nnn1-c1ccccc1` it is greater than 30 µM; for `O=C(c1ccc(Cl)cc1)c1cnc(Nc2ccccc2)s1` it is greater than 30 µM.
The figure for `CCOC(=O)c1sc(NC(=O)C2CC2)nc1C` is greater than 30 µM; for `CCNc1cc(N2CCCC2)ccc1[N+](=O)[O-]` it is greater than 30 µM.
The figure for `O=C(NC1(C(F)(F)F)NC(=O)N(Cc2cccnc2)C1=O)c1ccncc1` (stereo not given) is greater than 30 µM.
In the case of `COc1cccc(C(=O)O/N=C(\N)c2ccccn2)c1`, the AC50 is 18.9 µM (active).
The figure for `Cn1c(N=Nc2ccccc2)nc2ccccc21` is 27.9 µM (active); for `CCN(CC)C(=O)c1oc2ccc(S(=O)(=O)N3CCCCCC3)cc2c1C` it is greater than 30 µM.
The figure for `COc1cc(C2c3sc(=O)[nH]c3SC3C4CCC(C4)C23)ccc1O` (stereo not given) is greater than 30 µM; for `CCCC1=C(C(=O)OCC)C(c2ccc(N(C)C)cc2)n2ncnc2N1` (stereo not given) it is greater than 30 µM.
In the case of `Nc1nc(-c2ccccc2)nc(-c2ccccc2O)n1` it was greater than 30 µM.
`COc1cc(Br)c(C2C(C#N)=C(N)Oc3n[nH]c(-c4cccnc4)c32)cc1OC` (stereo not given): the AC50 is greater than 30 µM.
The figure for `COc1ccc2cc(C(=O)NCc3ccco3)c(=O)oc2c1` is greater than 30 µM.
In the case of `O=C(COC(=O)c1cccc(S(=O)(=O)N2CCOCC2)c1)Nc1ncc(Cl)cc1Cl` it was greater than 30 µM; in that of `O=[N+]([O-])c1cc(S(=O)(=O)N2CCCCC2)ccc1NCCCN1CCOCC1`, greater than 30 µM.
The figure for `Nc1nonc1-n1nnc(C(=O)N/N=C/c2ccncc2)c1CSc1ccc(Cl)cc1` is greater than 30 µM; for `Oc1ccc(-c2csc(Nc3ccccn3)n2)c(O)c1` it is greater than 30 µM.
In the case of `O=C(COC(=O)c1cccs1)Nc1ccc(Cl)cn1`, the AC50 was greater than 30 µM.
In the case of `COc1ccc(S(=O)(=O)Nc2c(C(=O)O)[nH]c3ccc(OC)cc23)cc1` it was greater than 30 µM; in that of `COc1ccc(C(=O)O/N=C(\N)c2ccccn2)c(OC)c1`, greater than 30 µM.
In the case of `CC(C)c1cc(C(N)=O)c(NC(=O)C2CCC2)s1` it was greater than 30 µM; in that of `Cc1nnc(SCC(=O)N2c3ccccc3CC2C)s1` (stereo not given), greater than 30 µM.
In the case of `Cc1nc(NCC2CCCO2)nc2c1C(=O)CC(C)(C)C2` (stereo not given) it was greater than 30 µM.
As to `CC(C)(C)NC(=O)/C(=C\c1ccccc1F)NC(=O)c1ccc([N+](=O)[O-])cc1`, the AC50 is greater than 30 µM.
The figure for `Cc1occc1C(=O)N/N=C/c1ccc(N(C)C)cc1` is 28.1 µM (active).
In the case of `CC(=O)N1CCN(c2ccccc2NC(=O)c2ccc(Br)o2)CC1` it was greater than 30 µM; in that of `COc1ccc(NC(=O)Nc2ccc(F)cc2F)c(C)c1`, greater than 30 µM; in that of `CCOC(=O)c1cnn(C)c1NC(=O)c1ccc(Cl)cc1Cl`, greater than 30 µM.
In the case of `COc1ccccc1OCC(=O)Nc1sc2c(c1C(N)=O)CCC2` it was greater than 30 µM; in that of `CCc1c(C)c(C#N)c2nc3ccccc3n2c1NC`, greater than 30 µM; in that of `CC(=O)Nc1sc2c(c1C(N)=O)CCCC2`, greater than 30 µM.
Turning to `COCc1c(C(=O)N/N=C\c2cccnc2)nnn1-c1nonc1N`, the AC50 is greater than 30 µM.
For the molecule `O=C(O)COc1c(Cl)cc(/C=C2/NC(=O)NC2=O)cc1Br`, the AC50 is greater than 30 µM.
As to `N#CC1=C2SCN(Cc3ccco3)CN2C(=O)CC1c1c(F)cccc1Cl` (stereo not given), the AC50 was greater than 30 µM.
The figure for `COc1cccc(/C=c2\s/c(=C\C(=O)C(C)(C)C)[nH]c2=O)c1` is greater than 30 µM.
The figure for `O=C(N/N=C/c1cccnc1)c1cc2c(ccc3ccccc32)o1` is greater than 30 µM.
Regarding `COc1ccc(C(=O)NNC(=O)c2ccccn2)cc1`, the AC50 is 14.9 µM (active).
In the case of `Nc1nonc1-n1nnc(C(=O)N/N=C/c2ccc(Cl)cc2Cl)c1CN1CCOCC1` it was greater than 30 µM; in that of `CC1=C(C(=O)OCc2ccccc2)C(c2cccc(Br)c2)NC(=O)N1` (stereo not given), greater than 30 µM; in that of `COc1ccc(NC(=O)CN(C)C2CCCCC2)c([N+](=O)[O-])c1`, greater than 30 µM.
As to `COc1ccc(/C=C/c2nc(N)nc(-c3ccccc3O)n2)cc1`, the AC50 is greater than 30 µM.
In the case of `CC1(C)Cc2cccc(C(=O)NCc3ccco3)c2O1` it was greater than 30 µM; in that of `CCN(C(=O)C1CCCN1S(=O)(=O)c1cccc2nsnc12)c1ccccc1` (stereo not given), greater than 30 µM; in that of `CCOC(=O)N1CCc2c(sc3[nH]c(=S)[nH]c(=S)c23)C1`, greater than 30 µM.
Take `CNC(=O)c1ccc(NC(=O)C2CCN(c3ncnc4sc(C)c(C)c34)CC2)cc1`: the AC50 was greater than 30 µM.
In the case of `COc1ccccc1/C=N/NC(=O)c1nnn(-c2nonc2N)c1-c1cccs1` it was greater than 30 µM; in that of `CC(=O)c1sc(NC(=O)CN2C(=O)C3CCCCC3C2=O)nc1-c1ccccc1` (stereo not given), greater than 30 µM; in that of `COc1ccc(O)c(-c2nc(N)nc(N)n2)c1`, greater than 30 µM.
The figure for `O=C(CSc1nnc(-c2ccc(O)cc2)o1)Nc1ccccc1Br` is greater than 30 µM.
With `Nc1ncnc2c1ncn2[C@@H]1O[C@H](COS(=O)(=O)O)[C@@H](O)[C@H]1O`, the AC50 is greater than 30 µM.
For the molecule `COc1ccccc1CC(=O)N1CCOCC1`, the AC50 was greater than 30 µM.
Take `COc1ccc(C(=O)c2ccccc2Cl)cc1`: the AC50 was greater than 30 µM.
Regarding `c1cncc(-c2nc(NCC3COc4ccccc4O3)c3ccccc3n2)c1` (stereo not given), the AC50 is greater than 30 µM.
In the case of `Cc1ccc(OCC(=O)N2CCN(c3nnc(-c4ccccc4)c4ccccc34)CC2)cc1` it was greater than 30 µM; in that of `O=[N+]([O-])c1cc(S(=O)(=O)c2ccc(N3CCCCC3)c([N+](=O)[O-])c2)ccc1N1CCCCC1`, greater than 30 µM; in that of `COc1ccccc1NC(=O)CSc1nnc(-c2ccccc2)o1`, greater than 30 µM.
The figure for `Nc1nonc1-n1nnc(C(=O)N/N=C/c2ccccc2Cl)c1-c1ccccc1` is greater than 30 µM.
The figure for `CC(=O)N1CCN(c2ccccc2NC(=O)c2ccc(-c3cccc([N+](=O)[O-])c3)o2)CC1` is greater than 30 µM; for `CCOC(=O)c1sc(NC(=O)C2CC2)cc1C` it is greater than 30 µM.
Regarding `CC(C)OCCCNc1nc2c([nH]1)c(=O)n(C)c(=O)n2C`, the AC50 was greater than 30 µM.
In the case of `O=C(CSc1nnc(-c2ccncc2)s1)Nc1ccccc1` it was greater than 30 µM.
In the case of `CCn1c2ccc(F)cc2c2nc3ccccc3nc21` it was greater than 30 µM.
Take `Cc1cc(C)c2[nH]c(O)c(N=Nc3ccc(C(=O)O)cc3)c2c1`: the AC50 is greater than 30 µM.
In the case of `O=C(NCCN1CCN(Cc2ccccc2)CC1)Nc1cc(Cl)cc(Cl)c1`, the AC50 is greater than 30 µM.
For `CCOC(=O)c1cnc2c(Cl)c(Cl)ccc2c1N1CCN(C)CC1`, the AC50 is greater than 30 µM.
The figure for `CC(C)(C)c1ccc(/C=C2\Oc3cc(O)ccc3C2=O)cc1` is greater than 30 µM; for `COc1ccc(Cl)cc1Nc1nc(N)c2ccccc2n1` it is greater than 30 µM.
The figure for `CNc1ccc(/C=C/C(=O)c2ccc3c(c2)OCCO3)cc1[N+](=O)[O-]` is greater than 30 µM; for `COC1(OC)N=C(N)C2(C#N)C(c3ccc4c(c3)OCO4)C12C#N` (stereo not given) it is greater than 30 µM.
In the case of `O=C(O)CCSc1nnc(-c2ccncc2)n1-c1ccccc1` it was greater than 30 µM.
Regarding `CC(OC(=O)Cc1c[nH]c2ccccc12)C(=O)c1ccccc1` (stereo not given), the AC50 was greater than 30 µM.
In the case of `CN(C)c1ccc(Nc2nc(N)c3ccccc3n2)cc1` it was 22.8 µM (active); in that of `Cc1nc2ncnn2c(C)c1Cc1c(Cl)cccc1Cl`, greater than 30 µM.
In the case of `Cc1ccc(-c2nc3n(n2)Cc2ccccc2-3)cc1` it was greater than 30 µM.

The values are drawn from PubChem BioAssay AID463205 (Broad Institute, 2010).
